Compounds with a hit are over-represented: about 19% of the library has one in this group of screens.
TDP1 cell noCPT: qHTS for Inhibitors of human tyrosyl-DNA phosphodiesterase 1 (TDP1): qHTS in cells in absence of CPT; 420,000 compounds, 15% hits; Potency, µM (highest dose often 46.2 µM), inactives show at the highest dose activity change, negative = growth inhibition, most hits filed as inhibitors; AID 686978, 2013; DT40 Tdp1-/- hTDP1 cells, no CPT, ATP luminescence, 48 h; further: potency means the concentration at half of the fitted maximal effect; on the % scale 0 is the no-effect control and ±100 the full control effect; nearly all actives have a fitted effect of over 55% in size
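Stably hTDP1-transfected Tdp1-null chicken DT40 cells were treated with library compounds minus camptothecin and grown for at least 48 hr at 37 °C, after which cellular ATP was quantified by luminescence.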
IL-1B inflam inh: inhibitors of inflammasome signaling (IL-1 beta secretion); 360,000 compounds, 4.7% hits; THP-1 LPS/ATP IL-1B secretion, AlphaLISA, 16 h; hits give low values; activity change, % at 57.5 µM; in the data active means activity change below about -50%; inconclusive means mostly about -30% to -49%; further: on the % scale 0 is the no-effect control and ±100 the full control effect
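Secreted IL-1B measured by AlphaLISA bead assay after 16 h compound exposure of THP-1 cells; compounds (final up to 57.5 uM) added 1 h before LPS (250 ng/mL) and ATP (1.25 mM) stimulation; lower signal means less secretion.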
DT40 TDP1 CPT: growth inhibition of DT40 Tdp1-/-;hTDP1 cells with camptothecin (screen for TDP1 inhibitors); Potency, µM (top dose mostly 46.2 µM), for the others: at the highest dose activity change, negative = growth inhibition, most hits filed as inhibitors; 420,000 compounds, 12% hits; chicken DT40 Tdp1-/-;hTDP1 cells + 20 nM CPT, ATP luminescence, 48 h; further: potency means the concentration at half of the fitted maximal effect; on the % scale 0 is the no-effect control and ±100 the full control effect; nearly all actives have a fitted effect of over 55% in size
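Chicken DT40 Tdp1-/- cells stably complemented with human TDP1 were seeded at 400 cells/well in medium containing 20 nM camptothecin, exposed to pin-transferred compounds, and grown at 37 °C for at least 48 hr. Viability was read as ATP luminescence.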
SW480 rereplic: inducers of DNA re-replication in SW480 colon cancer cells; SW480 DNA re-replication, Hoechst DNA content imaging, 48 h; Potency, µM (highest dose often 46.1 µM), without a hit: top-dose re-replication activation, actives largely listed as activators; 340,000 compounds, 1.8% hits; further: potency means the concentration at half of the fitted maximal effect; % of control where 0% means no effect; nearly all actives have a fitted effect of over 55% in size
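Per well, 250 cells were exposed to pinned compound for 48 hr. Nuclear DNA was visualised with Hoechst (40 min, 37 C) and total object intensity recorded by fluorescence scanning.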
Chronic BCR inh: inhibitors of chronic active B-cell receptor signaling | ABC-DLBCL IkBa-CBG/CBR reporter, luminescence ratio, 4 h | Potency, µM (titrated, usually from 46.1 µM), for the others: top-dose activity change, negative = inhibition, usual class: inhibitors | 340,000 compounds, 0.05% hits; active means well fitted inhibition curve with a large enough effect in the signal ratio, with a control signal flat, not every such curve was filed as active; inconclusive means small, poorly fitted or top-dose-only effect, or effect the other way, or a change in a side signal; the % refers to the signal ratio;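 further: potency means the concentration at half of the fitted maximal effect; plate controls were basal doxycycline-induced cells for no effect and cells given 10 µM MG132 for full effect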
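Compounds up to 46 uM were incubated four hours with TMD8 cells whose green CBG68 luciferase is fused to IkappaBalpha; red CBR luminescence normalised the signal, and concentration-effect curves were fitted to fusion, red and ratio data.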
MCF10A rerep: inducers of DNA re-replication in MCF 10A breast cells | MCF 10A DNA re-replication, Hoechst nuclear intensity, 48 h | Potency, µM (top dose mostly 46.1 µM), inactives show top-dose activity, positive = re-replication, hits mostly activators | 350,000 compounds, 2.9% hits | AID 624296; further: potency means the concentration at half of the fitted maximal effect; % of control where 0% means no effect; nearly all actives have a fitted effect of over 50% in size
Active calls of the source: *; i = inactive; ? = inconclusive; / = no result shown; [ ] = remark or other dose. Unless noted, the call rests on the fitted dose curve; in most records, active means well fitted curve in the direction sought with a large enough effect; inconclusive means small, poorly fitted or top-dose-only effect, or another doubt; inactive means no such curve, though single readings can be large; an effect the other way counts as inactive or inconclusive.

SMILES	TDP1 cell noCPT	IL-1B inflam inh	DT40 TDP1 CPT	SW480 rereplic	Chronic BCR inh	MCF10A rerep
CCc1nc2ccccc2c(C(=O)OCC(=O)Nc2cccc(S(=O)(=O)NC3=NCCCCC3)c2)c1C	4.61µM*	-83.7*	16.4µM*	?	?	?
O=C(OCN1C(=O)C(=O)c2ccccc21)c1ccc(Cl)cc1	11.2%	3.5	?	0.1%	7.9%	0.6%
Cc1[nH]c(=O)c(C(=O)/C=C/c2ccccc2F)c2c1CCCC2	3.26µM*	-97.2*	4.61µM*	4.11µM*	?	3.26µM*
Cc1cc(OCC(=O)NCC(c2cccs2)N2CCOCC2)ccc1C(C)C (configuration not stated)	?	-57.3*	?	-76.5%	-3.5%	-24.2%
CC[C@@H](C)[C@@H](C(=O)N1CCN(C(=O)OC(C)(C)C)CC1)n1cc(CCCCNC(=O)OC(C)(C)C)nn1	13µM*	-22.4	13µM*	-3.8%	-12.7%	?
CCOC(=O)c1cc2c(=O)n3ccccc3nc2n(Cc2ccco2)c1=NC(=O)c1cccc(C)c1	?	/	23.1µM*	/	/	/
COc1ccccc1Nc1nc(C)cc(C)n1	-0.6%	-14.6	9.9%	-1.9%[9.22 µM]	?	0.7%
Cc1cc[n+](CC(=O)Nc2cc(C(F)(F)F)ccc2Cl)cc1	-10.3%	-13.7	-16.2%	-1.7%	-0.3%	23.1µM*
CCOC(=O)C1CCCN(Cc2nc(N)nc(Nc3ccc(OC)cc3)n2)C1 (configuration not stated)	?	12.6	29.1µM*	-4.2%	-17.8%	-0.4%
COc1ccc(/C=C(/C(=O)c2cccs2)N2C=CC=CC2=C(C#N)C#N)cc1	1.16µM*	-95.2*	1.16µM*	?	?	?
Oc1ccc(C[C@H]2CNCCN2CCC23CC4CC(CC(C4)C2)C3)cc1	16.4µM*	?	18.4µM*	5.1%	-11.5%	7.3%
NC(=O)C1CCCN(C(=O)CN2C(=O)NC(c3ccccc3)(c3ccccc3)C2=O)C1 (configuration not stated)	-25.6%	26.1	-5.4%	-55.6%	-7.8%	3.7%
COc1ccccc1NC(=O)CN(Cc1ccco1)C(=O)c1cncc(Br)c1	-31.4%	-8.1	-20.2%	-14.8%	?	2.1%
CCn1cc(CCCC(=O)NCc2ccc(OC)cc2)c2ccccc21	-5.8%	-11.0	?	-7.5%	-2.5%	-1.4%
CC(=O)OCC1OC(Sc2cccc3cccnc23)C(OC(C)=O)C(OC(C)=O)C1OC(C)=O (configuration not stated)	?	-96.9*	?	?	-2.4%	11.5%
Cc1cc2oc(=O)cc(-c3cc4ccccc4o3)c2cc1O	23.1µM*	-0.2	25.9µM*	-0.8%	0.7%	-1.9%
Cc1ccc(N2C(=O)C(CN3CCCC3)C2c2ccccc2)cc1 (configuration not stated)	23.1µM*	?	20.6µM*	1.8%	5.4%	?
COc1cccc(C(=O)NC(C)c2cccc3ccccc23)c1OC (configuration not stated)	?	-65.1*	-28.7%	0.9%	5.7%	-14.5%
COc1cc(OC)c(NC(=O)C(CC(C)C)N2Cc3ccccc3C2=O)cc1Cl (configuration not stated)	?	/	14.6µM*	/	/	/
CN(C)c1ccc(CNC(=O)Cc2ccc(NC(=O)N3CCCCc4ccccc43)cc2)cc1	20.6µM*	/	?	/	/	/
O=C(NCc1cccnc1)c1ccc(COc2ccccc2Br)cc1	?	-86.8*	7.2%	8.8%	-22.1%	8.1%
Cc1nc(NC(=S)NC(=O)c2ccccc2)sc1C	?	42.8	4.6%	1.2%	?	1.5%
Cc1cc(OC(C)C(=O)NCCc2c[nH]c3ccccc23)c2c(C)cc(=O)oc2c1 (configuration not stated)	?	-20.8	16.4µM*	0.3%	14.7%	-1.2%
COc1ccc(S(=O)(=O)c2cn(C)c3ccc(C)cc3c2=O)cc1	-29.0%	/	-14.1%	/	/	/
CCN(CC(=O)Nc1c(F)cccc1F)C(=O)CCc1nc2ccccc2c(=O)[nH]1	-6.4%	25.0	-8.2%	29.1µM*	-2.3%	-14.9%
SMILES	TDP1 cell noCPT	IL-1B inflam inh	DT40 TDP1 CPT	SW480 rereplic	Chronic BCR inh	MCF10A rerep
Cc1[nH]c2ccccc2c1/C=C/c1ccc2ccccc2n1	-111.0%	/	?	/	/	/
C/C(=N\NC(=S)Nc1c(C)cccc1C)c1ccc(O)cc1	?	21.5	16.4µM*	-2.2%	?	4.7%
COc1ccc(-c2nn(-c3ccccc3)cc2C(=O)NC2CCCCC2C)cc1 (configuration not stated)	?	29.9	-15.8%	?	-4.3%	?
Cn1nnnc1SCC(=O)NC1CCCc2ccccc21 (configuration not stated)	-3.6%	-3.7	7.5%	-0.5%	-0.1%	-2.0%
O=C(/C=C/c1cccs1)N1CCN(c2ccc(O)cc2)CC1	?	-1.5	?	?	?	15.8µM*
COC(=O)c1ccccc1NC(=O)c1c(NC(=O)c2ccco2)sc2c1CCC(C(C)(C)C)C2 (configuration not stated)	4.1%	/	-9.9%	/	/	/
Cc1ccc2c(c1)/C(=C/c1ccccc1)C(=O)N2	?	-82.0*	-11.7%	?	?	?
CC(=NN=C(C)c1ccc(O)cc1)c1ccc(O)cc1	16.4µM*	-9.7	?	-9.7%	/	13.9%
O=C(Nc1ccc(F)cc1)c1ccc(C(=O)N2CCCC(O)C2)cc1 (configuration not stated)	?	0.0	?	?	6.6%	?
COc1cccc(CNC(=O)CSc2n[nH]c(-c3ccccc3Cl)n2)c1	?	/	-25.5%	/	/	/
COc1ccc(N2CCN(C(=O)c3cc4c(-c5ccc(Cl)cc5)nn(C)c4s3)CC2)cc1	16.4µM*	5.0	?	-9.1%	?	-1.1%
CC(C)Oc1ccc(F)cc1-c1cc(C(=O)NCc2ccc(F)cc2)[nH]n1	?	-8.4	25.9µM*	/	/	/
Cc1cc(Br)c2[nH]cc(CCNC(=O)c3ccco3)c2c1	?	-0.3	-23.2%	-8.5%	-1.4%	-3.3%
CC(=O)c1ccc(NC(=O)CSc2nc3[nH]c(=O)cc(O)c3s2)cc1	?	-3.3	?	-2.0%	/	12.4%
COc1ccc(CN2CCC[C@]3(N[C@H](c4ccc(C(F)(F)F)cc4)[C@@H]4C(=O)N(C)C(=O)[C@@H]43)C2=O)cc1	?	31.3	23.1µM*	/	/	/
Cc1ccc(S(=O)(=O)c2c(N)n(-c3ccccc3)c3nc4ccccc4nc23)cc1	?	?	?	-2.6%	-0.7%	?
